According to PubChem BioAssay (NCATS):
Results filed as inconclusive are left out. The source made the active and inactive calls. The call rests on the fitted dose curve; in most records, active means well fitted curve in the direction sought with a large enough effect; inconclusive means small, poorly fitted or top-dose-only effect, or another doubt; inactive means no such curve, though single readings can be large; an effect the other way counts as inactive or inconclusive.

What was measured:
[1] = molecular target: Rap guanine nucleotide exchange factor 3 (Homo sapiens) (UniProt O95398); experiment: Confirmatory qHTS for antagonist of cAMP-regulated guanine nucleotide exchange factor 3 (EPAC1) (AID 1645880); further: nearly all actives have a fitted effect of over 55% in size; further: potency means the concentration at half of the fitted maximal effect
Chain of Rap guanine nucleotide exchange factor 3 (Homo sapiens) (O95398 whole entry, looked up): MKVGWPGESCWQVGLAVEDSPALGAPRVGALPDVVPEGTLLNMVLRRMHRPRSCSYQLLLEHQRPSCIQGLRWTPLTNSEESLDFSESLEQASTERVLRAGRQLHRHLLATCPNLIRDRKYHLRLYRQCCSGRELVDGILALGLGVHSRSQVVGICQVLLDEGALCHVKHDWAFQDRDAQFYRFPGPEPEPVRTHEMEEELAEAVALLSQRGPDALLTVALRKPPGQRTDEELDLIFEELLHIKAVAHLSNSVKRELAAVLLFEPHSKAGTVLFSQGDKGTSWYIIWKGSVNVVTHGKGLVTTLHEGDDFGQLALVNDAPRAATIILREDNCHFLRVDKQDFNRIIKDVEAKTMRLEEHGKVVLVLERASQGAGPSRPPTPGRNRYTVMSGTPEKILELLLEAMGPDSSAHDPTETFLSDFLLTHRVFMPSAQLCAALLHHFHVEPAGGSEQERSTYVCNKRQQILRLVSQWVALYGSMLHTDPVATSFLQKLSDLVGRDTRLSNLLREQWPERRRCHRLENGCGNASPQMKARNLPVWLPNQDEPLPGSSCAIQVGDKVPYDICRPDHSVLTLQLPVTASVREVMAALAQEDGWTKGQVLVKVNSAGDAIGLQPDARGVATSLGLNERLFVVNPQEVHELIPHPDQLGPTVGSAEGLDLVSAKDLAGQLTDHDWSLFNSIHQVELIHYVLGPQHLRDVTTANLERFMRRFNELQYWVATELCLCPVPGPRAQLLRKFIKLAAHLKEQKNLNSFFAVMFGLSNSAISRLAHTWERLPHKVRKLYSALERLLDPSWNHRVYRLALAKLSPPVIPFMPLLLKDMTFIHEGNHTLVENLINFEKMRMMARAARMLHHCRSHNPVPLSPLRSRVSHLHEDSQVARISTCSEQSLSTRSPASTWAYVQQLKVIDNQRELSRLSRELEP
Method in brief: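 Nucleotide exchange uses 100 nM EPAC1, 250 nM RAP1B-BODIPY-GDP and 50 uM GDP, with compounds in a concentration-titration series. After 5 min at room temperature, fluorescence (480 nm ex/540 nm em) is read every 5 min for 30 min. Data are normalized to control ATA and DMSO.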

[2] = molecular target: Rap guanine nucleotide exchange factor 3 (Homo sapiens) (UniProt O95398); experiment: Confirmatory qHTS for agonist of cAMP-regulated guanine nucleotide exchange factor 3 (EPAC1) (AID 1645881);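 further: EPAC1 catalysed release of BODIPY-GDP from Rap1B seen as fluorescence loss; 100% = effect of cAMP agonist control; nearly all actives have a fitted effect of over 75% in size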
[3] = molecular target: Rap guanine nucleotide exchange factor 4 (Homo sapiens) (UniProt Q8WZA2); experiment: Confirmatory qHTS for agonist of cAMP-regulated guanine nucleotide exchange factor 4 (EPAC2) (AID 1645884);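 further: nucleotide exchange releases bodipy-GDP from Rap1 and this lowers its fluorescence; on the % scale 0 is the no-effect control and ±100 the full control effect; nearly all actives have a fitted effect of over 65% in size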
Chain of Rap guanine nucleotide exchange factor 4 (Homo sapiens) (Q8WZA2 whole entry, looked up): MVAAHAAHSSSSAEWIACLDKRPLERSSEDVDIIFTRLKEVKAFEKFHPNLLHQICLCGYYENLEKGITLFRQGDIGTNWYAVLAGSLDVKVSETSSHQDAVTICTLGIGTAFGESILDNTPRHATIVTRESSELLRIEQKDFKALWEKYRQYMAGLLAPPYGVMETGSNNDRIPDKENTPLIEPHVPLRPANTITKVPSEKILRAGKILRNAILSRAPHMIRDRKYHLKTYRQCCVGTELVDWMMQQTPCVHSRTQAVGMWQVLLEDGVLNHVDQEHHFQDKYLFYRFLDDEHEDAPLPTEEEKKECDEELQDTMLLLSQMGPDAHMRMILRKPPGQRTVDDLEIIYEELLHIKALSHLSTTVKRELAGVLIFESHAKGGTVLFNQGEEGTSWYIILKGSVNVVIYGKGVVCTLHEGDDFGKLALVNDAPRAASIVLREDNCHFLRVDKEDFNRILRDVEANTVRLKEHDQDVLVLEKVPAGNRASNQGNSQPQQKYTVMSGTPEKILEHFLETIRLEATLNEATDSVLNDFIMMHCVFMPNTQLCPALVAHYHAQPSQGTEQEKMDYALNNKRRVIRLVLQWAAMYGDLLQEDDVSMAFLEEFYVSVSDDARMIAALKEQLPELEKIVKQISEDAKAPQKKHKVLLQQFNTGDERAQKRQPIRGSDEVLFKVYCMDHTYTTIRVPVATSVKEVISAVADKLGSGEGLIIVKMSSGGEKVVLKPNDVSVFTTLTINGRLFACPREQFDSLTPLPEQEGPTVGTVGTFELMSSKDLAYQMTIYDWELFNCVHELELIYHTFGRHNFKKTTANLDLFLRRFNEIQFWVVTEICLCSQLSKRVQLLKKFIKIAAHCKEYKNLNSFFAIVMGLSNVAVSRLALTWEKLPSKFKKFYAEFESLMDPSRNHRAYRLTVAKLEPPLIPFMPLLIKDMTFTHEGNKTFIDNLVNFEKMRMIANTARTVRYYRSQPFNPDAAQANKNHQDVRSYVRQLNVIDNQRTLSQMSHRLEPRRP

[4] = molecular target: Rap guanine nucleotide exchange factor 4 (Homo sapiens) (UniProt Q8WZA2); experiment: Confirmatory qHTS for antagonist of cAMP-regulated guanine nucleotide exchange factor 4 (EPAC2) (AID 1645885); further: nearly all actives have a fitted effect of over 25% in size; further: potency means the concentration at half of the fitted maximal effect; on activity change, negative = inhibition: on the % scale 0 is the no-effect control and ±100 the full control effect
[5] = molecular target: Rap guanine nucleotide exchange factor 3 (Homo sapiens) (UniProt O95398); experiment: Counterscreen qHTS for antagonist of cAMP-regulated guanine nucleotide exchange factor 3 (EPAC1) (AID 1645888);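 further: fluorescence loss as bound BODIPY-GDP is released from Rap1B; % of control where 0% means no effect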
Method in brief: (§1)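 Rap1B-BODIPY-GDP 250 nM + GDP 50 uM; cpds 7-pt, final 9.74 nM–152 uM (activator mode) or from 7.32 nM upwards (inhibitor mode); RT; FI 480/540 nm at 5 and 30 min, then ± cAMP, reread.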

[6] = molecular target: Rap guanine nucleotide exchange factor 3 (Homo sapiens) (UniProt O95398); experiment: Counterscreen qHTS for agonist of cAMP-regulated guanine nucleotide exchange factor 3 (EPAC1) (AID 1645889); further: nearly all actives have a fitted effect of over 40% in size; further: potency means the concentration at half of the fitted maximal effect; on activation: % of control where 0% means no effect
Method in brief: as §1

COc1ccccc1OCC(=O)Nc1cc(C(F)(F)F)ccc1-n1cncn1
inactive: Potency [1] | Potency [2] | activation [3] 2.73% [at 17.1 µM, percent relative to cAMP agonist control] | Potency [4] | activity change, negative = inhibition [5] -12% [at 30.8 µM] | activation [6] 5.31% [at 30.8 µM]

Cc1ccc(C(CCN(Cc2ccccc2)C(=O)c2ccco2)c2ccco2)cc1 (stereo unspecified)
active: Potency [1] 37.9 µM | Potency [4] 53.6 µM
inactive: Potency [2] | Potency [3] | Potency [5] | Potency [6]

CC1(C(=O)NS(=O)(=O)c2ccc(Cl)s2)CCN1C(=O)C1(c2ccccc2)CCCC1 (stereo unspecified)
active: Potency [1] 37.9 µM | Potency [4] 8.49 µM
inactive: Potency [2] | Potency [3] | Potency [5] | Potency [6]

CC(C)(C)C(=O)Nc1ccc2nc(SCC(=O)N3CCc4ccccc43)sc2c1
inactive: Potency [1] | Potency [2] | Potency [3] | Potency [4] | Potency [5] | Potency [6]

CN(Cc1ccc(F)cc1)C(=O)c1cccc(OCc2ccccc2)c1
inactive: Potency [1] | Potency [2] | activation [3] 10.9% [at 17.1 µM, percent relative to cAMP agonist control] | Potency [4] | activity change, negative = inhibition [5] 1.29% [at 30.8 µM] | activation [6] -0.388% [at 30.8 µM]

CC(C(=O)Nc1ccccc1-c1ccccc1)N1CCN(C(=O)c2ccccc2)CC1 (stereo unspecified)
inactive: Potency [1] | Potency [2] | activation [3] 12.7% [at 17.1 µM, percent relative to cAMP agonist control] | Potency [4] | activity change, negative = inhibition [5] 16.7% [at 30.8 µM] | activation [6] 29% [at 30.8 µM]

COc1ccc(CNc2cccnc2)c(OC)c1OC
inactive: Potency [1] | Potency [2] | activation [3] -6.76% [at 17.1 µM, percent relative to cAMP agonist control] | Potency [4] | activity change, negative = inhibition [5] -16% [at 30.8 µM] | activation [6] 15.5% [at 30.8 µM]

CC1=C(C(=O)NC2CCC(C)CC2)C2(CCC(C)CC2)OC1=O (stereo unspecified)
inactive: Potency [1] | Potency [2] | activation [3] 1.07% [at 17.1 µM, percent relative to cAMP agonist control] | Potency [4] | activity change, negative = inhibition [5] -11.5% [at 30.8 µM] | activation [6] -0.546% [at 30.8 µM]

COC1=CC(=O)c2c(ccc3ncnc(N)c23)C1=O
active: Potency [1] 19 µM | Potency [4] 26.9 µM
inactive: Potency [2] | Potency [3] | Potency [5] | Potency [6]

CCCS(=O)(=O)N1CCC(C(=O)NCCN2CCCC2)CC1
inactive: Potency [1] | Potency [2] | activation [3] 10.1% [at 17.1 µM, percent relative to cAMP agonist control] | Potency [4] | activity change, negative = inhibition [5] -10.8% [at 30.8 µM] | activation [6] 25.6% [at 30.8 µM]

OC1C2CN3CCN(C2)CC1(Cc1ccccc1)C3 (stereo unspecified)
inactive: Potency [1] | Potency [2] | activation [3] 3.83% [at 17.1 µM, percent relative to cAMP agonist control] | Potency [4] | activity change, negative = inhibition [5] -12.7% [at 30.8 µM] | activation [6] 28.2% [at 30.8 µM]

Cc1cc(=O)n(C2CCS(=O)(=O)C2)[nH]1 (stereo unspecified)
inactive: Potency [1] | Potency [2] | Potency [3] | Potency [4] | Potency [5]
active: Potency [6] 4.47 µM

COC(=O)c1sc(-c2ccccc2)cc1NC(C)=O
inactive: Potency [1] | Potency [2] | activation [3] 3.04% [at 17.1 µM, percent relative to cAMP agonist control] | Potency [4] | activity change, negative = inhibition [5] 7.63% [at 30.8 µM] | activation [6] 9.28% [at 30.8 µM]

CCOc1ccc(NS(=O)(=O)c2cc3c(cc2C)N(C)CCO3)cc1
inactive: Potency [1] | Potency [2] | activation [3] 7.18% [at 17.1 µM, percent relative to cAMP agonist control] | Potency [4] | activity change, negative = inhibition [5] -12% [at 30.8 µM] | activation [6] 29.5% [at 30.8 µM]

O=C(CSc1nnc(CCc2ccccc2)n1-c1ccc(Cl)cc1)NCc1ccccc1
inactive: Potency [1] | Potency [2] | Potency [3] | Potency [4] | Potency [5] | Potency [6]

O=C1C(Cl)=C(N2CCC(C(=O)O)CC2)C(=O)c2ccccc21
inactive: Potency [1] | Potency [2] | Potency [3] | Potency [4] | Potency [5]
active: Potency [6] 15.8 µM

CC1=NOC(=O)/C1=C\c1ccc(-c2ccc(Cl)cc2Cl)o1
inactive: Potency [2] | activation [3] -0.185% [at 17.1 µM, percent relative to cAMP agonist control] | Potency [4] | activity change, negative = inhibition [5] -37.2% [at 30.8 µM] | activation [6] 15.1% [at 30.8 µM]
active: Potency [1] 15.8 µM

Cc1cn(S(=O)(=O)c2ccccc2[N+](=O)[O-])cn1
inactive: Potency [1] | Potency [2] | activation [3] 0.773% [at 17.1 µM, percent relative to cAMP agonist control] | Potency [4] | activity change, negative = inhibition [5] -3.67% [at 30.8 µM] | activation [6] -4.19% [at 30.8 µM]

Cc1ccccc1OCCC(=O)OCC(=O)N1CCN(S(=O)(=O)c2ccc(Cl)cc2)CC1
inactive: Potency [1] | Potency [2] | activation [3] 7.52% [at 17.1 µM, percent relative to cAMP agonist control] | Potency [4] | activity change, negative = inhibition [5] -4.15% [at 30.8 µM] | activation [6] 26.1% [at 30.8 µM]

NN=C1c2ccccc2C(=O)C1C(=O)C(c1ccccc1)c1ccccc1 (stereo unspecified)
active: Potency [1] 42.6 µM
inactive: Potency [2] | Potency [3] | Potency [4] | Potency [5] | Potency [6]

Cc1cc2ccccn2c1C(=O)c1ccccc1F
inactive: Potency [1] | Potency [2] | activation [3] 3.67% [at 17.1 µM, percent relative to cAMP agonist control] | Potency [4] | activity change, negative = inhibition [5] -3.01% [at 30.8 µM] | activation [6] 21.5% [at 30.8 µM]

COc1cc(/C=C2/C(=O)NN(c3ccc(C)c(Cl)c3)C2=O)cc([N+](=O)[O-])c1O
inactive: Potency [2] | Potency [3] | Potency [4] | Potency [5] | Potency [6]
active: Potency [1] 8.49 µM

Cc1ccc(S(=O)(=O)/N=C2/NC(=O)/C(=C\c3cc(Br)cc(Br)c3O)S2)cc1
inactive: Potency [2] | Potency [3] | Potency [4] | Potency [5] | Potency [6]
active: Potency [1] 16.9 µM

Cc1ccc(-n2nc3c(=O)n(CCCC(=O)NCc4ccccc4F)nc(C)c3c2C)cc1
inactive: Potency [1] | Potency [2] | Potency [3] | Potency [4] | Potency [5] | Potency [6]

CCOc1ccc(Oc2ccccc2NC(=O)CN2C(=O)NC3(CCCC3)C2=O)cc1
inactive: Potency [1] | Potency [2] | activation [3] -25.9% [at 17.1 µM, percent relative to cAMP agonist control] | Potency [4] | activity change, negative = inhibition [5] -5.88% [at 30.8 µM] | activation [6] 10.7% [at 30.8 µM]

COC(=O)c1scc(C#N)c1N/N=C(\C#N)S(=O)(=O)c1ccc(Cl)cc1
inactive: Potency [2] | Potency [3] | Potency [4] | Potency [5] | Potency [6]
active: Potency [1] 47.8 µM

CN(Cc1ccccc1)S(=O)(=O)c1ccc(Cl)c(C(=O)NCc2ccncc2)c1
inactive: Potency [1] | Potency [2] | Potency [3] | Potency [4] | Potency [5] | Potency [6]

COc1ccc(CN2C(=O)c3cccnc3C2Nc2cc(Cl)c(OC)cc2OC)cc1 (stereo unspecified)
active: Potency [1] 75.7 µM
inactive: Potency [2] | Potency [3] | Potency [4] | Potency [5] | Potency [6]

Cc1ccc(S(=O)(=O)N2[C@@H](c3ccc(Br)cc3)C(C(=O)O)=CC[C@H]2c2ccc(Cl)cc2)cc1
inactive: Potency [2] | Potency [3] | Potency [4] | Potency [5] | Potency [6]
active: Potency [1] 75.7 µM

O=C(CCC(=O)N1CCSc2ccccc21)NCc1cccc(Cl)c1
inactive: Potency [1] | Potency [2] | activation [3] 1.67% [at 17.1 µM, percent relative to cAMP agonist control] | Potency [4] | activity change, negative = inhibition [5] 1.86% [at 30.8 µM] | activation [6] 22.1% [at 30.8 µM]

COc1ccc(/C=C/C(=O)NC2CCS(=O)(=O)C2)cc1 (stereo unspecified)
inactive: Potency [1] | Potency [2] | Potency [3] | Potency [4] | Potency [5] | Potency [6]
